Source: PubChem
A selection: hits, their analogues and other compounds. The true share with any hit is near 19%.
IL-1B inflam inh: inhibitors of inflammasome signaling (IL-1 beta secretion); THP-1 LPS/ATP IL-1B secretion, AlphaLISA, 16 h; active compounds read low; activity change, % at 57.5 µM; hit rate 4.7% among 360,000; AID 743279; in the data active = activity change below about -50%; inconclusive = mostly about -30% to -49%
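THP-1 cells pretreated 1 hr with compounds (up to 57.5 uM final), then stimulated with LPS (250 ng/mL final) plus ATP (1.25 mM final); secreted IL-1B measured by AlphaLISA after 16 hr, decreased signal indicating inhibition.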
TDP1 inh: inhibitors of human tyrosyl-DNA phosphodiesterase TDP1. hit rate 0.28% among 350,000. Potency, µM (series often up to 130 µM), most hits filed as inhibitors. Q9NUW8. recombinant TDP1, AlphaScreen DNA substrate cleavage. AID 485290; also: nearly all actives have a fitted effect of over 40% in size
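Steps: enzyme plus compound, 15 min RT; add biotin/phosphotyrosine-FITC oligonucleotide (15 nM final), react 5 min; add donor/acceptor beads (10 ug/ml final), 10 min; read AlphaScreen. Tdp1 at 1 nM final.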
DT40 TDP1 no CPT: qHTS for Inhibitors of human tyrosyl-DNA phosphodiesterase 1 (TDP1): qHTS in cells in absence of CPT; hit rate 15% among 420,000; DT40 Tdp1-/- hTDP1 cells, no CPT, ATP luminescence, 48 h; Potency, µM (doses to about 46.2 µM), most hits filed as inhibitors; also: nearly all actives have a fitted effect of over 55% in size
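Chicken DT40 Tdp1-/- cells stably complemented with human TDP1 were seeded at 400 cells/well with DMSO in place of 20 nM camptothecin. After compound pinning, cells grew at least 48 hr at 37 °C; viability read by CellTiter-Glo luminescence.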
TGFb SMAD3 inh: TGF-b pathway inhibition; HepG2 CAGA-GFP TGF-b/SMAD3 reporter, GFP fluorescence, 18 h; TGF-beta stimulated, 500 pg/mL final; Potency, µM (series often up to 46.1 µM), hits mostly inhibitors; hit rate 1.2% among 410,000; AID 588855; also: nearly all actives have a fitted effect of over 65% in size
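Inhibition was scored as loss of TGF-beta-induced (500 pg/mL final, 18 hours, 37 degrees C) GFP in HEPG2 cells carrying a CAGA-GFP reporter, in DMEM with 1% FBS. Well GFP was summed per cell; Activity was normalised to unstimulated and stimulated DMSO wells, then concentration-response fitting.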
HepG2 viability: counter-screen for TGF-b inhibitors: cytotoxicity in HepG2 cells; Potency, µM (series often up to 46.1 µM), actives largely listed as cytotoxic; AID 588856; HepG2 CAGA-GFP viability, ATP luminescence, 18 h; hit rate 0.76% among 410,000
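CellTiter-Glo luminescence gave cytotoxicity after 18 hours at 37 degrees C. The cells were HepG2 CAGA-GFP in 1% FBS DMEM, stimulated with 500 pg/mL TGF-beta after compound addition. %Activity was normalised to no-cell wells (complete cell-killing) and DMSO (no toxicity), and curves were fitted and classified.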
TDP1 cell CPT: growth inhibition of DT40 Tdp1-/-;hTDP1 cells with camptothecin (screen for TDP1 inhibitors). hit rate 12% among 420,000. chicken DT40 Tdp1-/-;hTDP1 cells + 20 nM CPT, ATP luminescence, 48 h. Potency, µM (titrated, usually from 46.2 µM), usual class: inhibitors. AID 686979; also: nearly all actives have a fitted effect of over 55% in size
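Cell growth measured by CellTiter-Glo luminescence after a minimum 48 h, 37 C compound exposure with 20 nM CPT in Tdp1-knockout DT40 cells stably expressing hTDP1, seeded 400/well; qHTS titration format.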
Numbers stand for hits; - = inactive; ? = inconclusive; . = not tested or not shown; [ ] = another dose, or the depositor's remark. Unless noted, calls follow the shape of the dose curve; as a rule, active = well fitted curve in the direction sought with a large enough effect; inconclusive = small, poorly fitted or top-dose-only effect, or another doubt; inactive = no such curve, though single readings can be large; an effect the other way counts as inactive or inconclusive.

SMILES	IL-1B inflam inh	TDP1 inh	DT40 TDP1 no CPT	TGFb SMAD3 inh	HepG2 viability	TDP1 cell CPT
O=C(/C=C/c1cccs1)NNC(=O)c1ccccc1	-	-	-	-	-	-
CC1CC(Nc2ccccc2)c2ccccc2N1C(=O)c1ccco1 (centres undefined)	-	.	15µM	?	-	23µM
CN(C(=O)c1cc2c(cc1Br)OCO2)c1cccc2ccccc12	-	.	20.6µM	-	-	?
COc1cc(C=C2CCC/C(=C\c3ccc(O)c(OC)c3)C2=O)ccc1O	.	.	7.5µM	.	.	3.35µM
O=C(/C=C/c1ccc(Cl)cc1Cl)c1ccc[nH]1	-86.4	-	?	?	-	?
COc1ccc(NC(=O)COC(=O)c2ccc(C)c(S(=O)(=O)N3CCCCC3)c2)cc1	-	39.8µM	?	-	-	?
O=c1cc(C(O)C[N+](=O)[O-])occ1OCc1ccccc1 (centres undefined)	.	.	?	-	-	-
Cc1ccc(-c2nc3c(Cl)cc(Cl)cc3c(=O)n2O)cc1	-	.	18.4µM	?	-	?
O=C(Nc1cccc(S(=O)(=O)N2CCCCC2)c1)c1ccc([N+](=O)[O-])o1	-92	-	4.1µM	?	-	6.5µM
C[C@H]1CN([C@@H](C)CO)S(=O)(=O)c2ccc(C#Cc3ccccn3)cc2O[C@H]1CN(C)Cc1ccc(F)cc1	-	.	?	-	-	?
COc1ccc(Oc2ccc(/C=N/NC(=O)c3cccnc3)cc2[N+](=O)[O-])cc1	?	-	21µM	-	-	?
Cc1ccn2c(=O)cc(CSc3nnc(NC(=O)c4ccccc4Cl)s3)nc2c1	.	-	?	-	-	-
CCOC(=O)Cn1c(=O)n(C2CCCCC2)c2nc(-c3ccc(Cl)cc3)nc(C(N)=O)c21	.	-	.	-	-	.
CC(=O)NCCNc1nc(NCc2ccccc2)nc2ccsc12	-	.	?	?	-	?
O=C1NC(=O)/C(=C/c2ccc(-c3cccc([N+](=O)[O-])c3)o2)S1	-	.	?	-	-	16µM
Cc1ccc(C)c(Nc2nc(N)c3ccccc3n2)c1	.	-	18.4µM	-	-	?
CCCn1c(SCc2nc(-c3ccccc3OCC)no2)nnc1-c1ccc(Cl)cc1	.	-	18µM	?	-	?
Cc1ccc(-c2ccc(CN3C(C)C(=O)N(Cc4cn(Cc5ccco5)nn4)CCS3(=O)=O)cc2)cc1 (centres undefined)	-	.	?	?	-	?
Cc1ccccc1-c1noc(-c2ccccc2OCC(=O)Nc2ccccc2[N+](=O)[O-])n1	.	-	-	-	-	-
Cc1cccc(C)c1NC(=O)c1ccc(-c2cc(F)ccc2F)o1	-	.	16.4µM	?	-	18.4µM
O=C(C1CCN(S(=O)(=O)c2cccc3nsnc23)CC1)N1CCN(c2ccccc2F)CC1	-	-	?	-	-	?
COc1ccc(NC(=O)c2nnn(Cc3nc(-c4cc(OC)c(OC)c(OC)c4)oc3C)c2C)cc1	.	-	-	-	-	-
O=C(CN1C(=O)S/C(=C\c2ccc(-c3cc(C(=O)O)ccc3Cl)o2)C1=O)Nc1ccc2c(c1)OCO2	.	7.9µM	.	.	.	.
CCOc1ccccc1CNC(=O)Cn1ccc2cc(S(=O)(=O)N3CCC(C)CC3)ccc21	-	-	21µM	-	-	?
CC1CCCN(C(=O)c2sc3cc([N+](=O)[O-])ccc3c2Cl)C1 (centres undefined)	-	-	16µM	?	-	26µM
CCN(CC)C(=O)C1CCN(S(=O)(=O)c2ccc3c(c2)CCCN3C(C)=O)CC1	.	-	?	?	-	23µM
